Measurements from PubChem BioAssay AID488969 (Vanderbilt High Throughput Screening Facility, 2010).
In all, about 110,000 compounds were measured (“z-score”: median about -0.1, highest 2% from about 2 on). Many of the other results were omitted from the sample, so the highest values are more common in it than they were. Active and inactive are the calls of the source.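 Rule for the calls: active = z-score in the third read window above 3 or below -3; inactive = the rest.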

Target: Metabotropic glutamate receptor 8 (Rattus norvegicus) (UniProt P70579)
Sequence (P70579 whole entry, looked up): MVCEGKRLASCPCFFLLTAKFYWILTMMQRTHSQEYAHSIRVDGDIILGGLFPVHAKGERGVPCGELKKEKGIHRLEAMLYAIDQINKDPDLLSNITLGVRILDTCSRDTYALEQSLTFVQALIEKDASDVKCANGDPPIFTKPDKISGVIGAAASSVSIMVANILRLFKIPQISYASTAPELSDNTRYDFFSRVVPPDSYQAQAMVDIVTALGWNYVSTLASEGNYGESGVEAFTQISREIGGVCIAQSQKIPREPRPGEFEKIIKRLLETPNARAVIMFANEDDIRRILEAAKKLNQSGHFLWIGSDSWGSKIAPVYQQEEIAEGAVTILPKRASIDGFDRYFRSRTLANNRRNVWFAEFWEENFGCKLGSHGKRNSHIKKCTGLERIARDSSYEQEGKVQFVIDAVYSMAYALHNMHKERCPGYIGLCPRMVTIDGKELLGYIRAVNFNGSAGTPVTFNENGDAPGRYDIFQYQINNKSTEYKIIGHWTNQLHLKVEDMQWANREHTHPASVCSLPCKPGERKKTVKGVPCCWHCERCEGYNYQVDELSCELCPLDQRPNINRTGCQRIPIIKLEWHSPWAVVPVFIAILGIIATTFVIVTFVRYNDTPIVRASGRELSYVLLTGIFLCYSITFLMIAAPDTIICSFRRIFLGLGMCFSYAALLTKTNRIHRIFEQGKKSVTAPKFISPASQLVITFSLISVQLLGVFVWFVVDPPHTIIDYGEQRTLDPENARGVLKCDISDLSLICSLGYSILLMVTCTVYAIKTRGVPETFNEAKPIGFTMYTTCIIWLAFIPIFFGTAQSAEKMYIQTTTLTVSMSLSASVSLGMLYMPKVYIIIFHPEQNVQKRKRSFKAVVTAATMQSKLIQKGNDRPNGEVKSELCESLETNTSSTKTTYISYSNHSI
Test: rat mGluR8 modulators via GIRK flux, primary screen, cell-based, thallium flux, HTS (AID 488969)
Conditions: HEK293 rat mGluR8, GIRK (G protein-gated inwardly rectifying potassium channel) thallium flux, FluoZin2; at 10 µM; stronger effect = higher value; submaximal glutamate (EC20) added with thallium

Row | SMILES | z-score
1 | CCOC(=O)c1c(C)[nH]c(C(=O)/C(C#N)=C/c2ccc(OC(F)F)c(OC)c2)c1C | -0.315
2 | Cc1cc(/C=C2\SC(=S)NC2=O)c(C)n1C | -0.121
3 | CCOC(=O)c1cc2c(nc1NC(=S)Nc1ccccc1)CC(C)(C)OC2 | -0.292
4 | COc1ccc(Cl)cc1C(=O)CSc1nnnn1C1CCCC1 | 7.32 (active)
5 | Cc1ccc2ccc(S(=O)(=O)n3nc(C)cc3C)cc2c1 | -0.75
6 | COc1ccc(-n2c(Cc3cccn3C)nnc2SCC(=O)NCCc2ccccc2)cc1 | -0.482
7 | COC(=O)c1cccc(NC(=S)NCc2ccc(Cl)cc2)c1 | 0.53
8 | COC(=O)c1ccc(NC(=O)CNCc2ccncc2)cc1 | -0.143
9 | COc1ccc2nc3oc(C(=O)Nc4ccc(OC)c(OC)c4)cc3cc2c1 | 4.91 (active)
10 | CCOC(=O)COc1c(OC)cc(Cl)cc1C1Nc2ccccc2C(=O)N1c1ccccc1 (centres undefined) | 0.355
11 | O=c1c(O)c(-c2ccc3c(c2)OCO3)oc2ccccc12 | -0.981
12 | CC(=NC1CC1)c1c(-c2ccccc2)[nH]n(-c2nc3ccccc3s2)c1=O | -0.25
13 | CCOC(=O)c1nnc(-c2ccccc2)nc1Oc1ccccc1Cl | -0.346
14 | CCn1c(SCc2nc(-c3ccccc3)no2)nnc1-c1cccs1 | 1.84
15 | O=c1c2c3c(sc2nc2n1CCCCC2)CCCCC3 | 8.38 (active)
16 | COc1ccc2c(c1)c(=O)oc1cc(OCC(=O)NC3CCCCC3)ccc12 | 0.0339
17 | COc1ccc(CNC(=O)CN(Cc2ccc(C)cc2)S(=O)(=O)c2ccc(Cl)cc2)cc1 | 0.0059
18 | O=C(CN1CCCC1)Nc1ccc(Oc2ccc(NC(=O)CN3CCCC3)cc2)cc1 | 2.7
19 | CCOc1ccc(-n2c(Cc3cc(=O)[nH]c(=O)[nH]3)nnc2SC(C)C(=O)OC)cc1 (centres undefined) | 12.7 (active)
20 | Cc1cc(C(=O)NC(C)c2ccncc2)cs1 (centres undefined) | 2.05
21 | CCCn1c(SCc2nc(-c3cccs3)no2)nnc1-c1ccncc1 | 0.141
22 | N#CCSc1nnc2ccc3ccccc3n12 | -0.272
23 | COCCOC(=O)C1=C(C)NC2=C(C(=O)CC(C)(C)C2)C1c1ccc2c(c1)OCO2 (centres undefined) | -0.115

Row | SMILES | z-score
24 | C=CCNC(=S)NNC(=O)c1ccccc1 | -0.00102
25 | COc1ccc2nc(N=Nc3ccc(O)c4ccccc34)sc2c1 | 5.85 (active)
26 | COc1cccc(NS(=O)(=O)c2ccc(NC(C)=O)cc2)c1 | -0.261
27 | O=C(NC1CCCc2ccccc21)C1CCN(S(=O)(=O)c2ccccc2F)CC1 (centres undefined) | -0.424
28 | CC1CCN(c2cc(N3CCOCC3)c(F)cc2[N+](=O)[O-])CC1 | -0.674
29 | Cn1nnnc1SCC(=O)N(C1CCCCC1)C1CCCCC1 | 2.45
30 | CCC1(C)Cc2nc3[nH]c(=S)n(-c4ccccc4)c(=O)c3cc2CO1 (centres undefined) | -0.0711
31 | Nc1nc(-c2cccnc2)nn1C(=O)c1ccco1 | 0.31
32 | CCOC(=O)c1cnc2c(C)cc(C)cc2c1Nc1ccc(S(=O)(=O)Nc2ncccn2)cc1 | -0.378
33 | CC(CC(=O)Nc1ccncc1)c1ccccc1 (centres undefined) | 0.044
34 | COC(=O)c1sccc1NC(=O)CSc1cccc(Cl)c1Cl | -0.0544
35 | Cc1ccc(C(=O)OCC(=O)Nc2sc3c(c2C#N)CCC3)cc1 | -0.0585
36 | CCOc1ccc(-c2nnn(CC(=O)c3cc(OC)ccc3OC)n2)cc1 | 1.52
37 | O=c1[nH]c2ccc(Cl)cc2c(=O)n1Cc1ccco1 | 5.27 (active)
38 | COC(=O)C1=C(C)N(C)C(=O)NC1c1ccccc1 (centres undefined) | -0.573
39 | Cc1ccc(C)c(S(=O)(=O)N2C(=S)NC(=O)C2C(C)C)c1 (centres undefined) | 0.0469
40 | O=S(=O)(c1cccc(NC(=S)N2CCN(c3ccccc3)CC2)c1)C(F)F | -0.245
41 | O=C(NCc1ccc2c(c1)OCO2)c1cc2ccccc2o1 | -0.522
42 | Cn1c(=O)c2c(ncn2CC(=O)N/N=C/c2ccc(Br)s2)n(C)c1=O | 2.47
43 | CC(C(=O)Nc1ccc([N+](=O)[O-])cc1)N1CCN(C/C=C/c2ccccc2)CC1 (centres undefined) | -0.146
44 | OC(CNCC1CCCO1)Cn1c2ccc(Cl)cc2c2cc(Cl)ccc21 (centres undefined) | 0.381
45 | O=C(O)CCCN1C(=O)C2C3CCC(O3)C2C1=O (centres undefined) | -0.35
46 | CCCCNC(=S)N/N=C/C1=CCC2CC1C2(C)C (centres undefined) | 1.99

Row | SMILES | z-score
47 | O/N=C/c1cc(Cl)ccc1OCc1cccc2ccccc12 | 2.76
48 | CCCCCCC(=O)NC(Nc1ccc(S(N)(=O)=O)cc1)C(Cl)(Cl)Cl (centres undefined) | -0.259
49 | CC(/C=N/n1c(-c2ccco2)n[nH]c1=S)=C\c1ccco1 | 0.1
50 | CN(C)/C=N/C(=S)Nc1ccccc1F | 0.0261
51 | c1ccc(N(c2ccccc2)c2nc(-n3ccnc3)nc(-n3ccnc3)n2)cc1 | -0.953
52 | CC1CCCN(c2nc(-c3cccnc3)nc3scc(-c4ccccc4)c23)C1 (centres undefined) | -0.0274
53 | Clc1cccc(-c2cc3nc4c(c(N5CCNCC5)n3n2)CCCC4)c1 | 2.71
54 | COc1ccc(OC)c(C(=O)c2ccc(C(=O)Nc3cccc4ccccc34)cc2)c1 | 0.682
55 | Cc1sc2nc(CN3CCCC3)nc(N3CCC(C(N)=O)CC3)c2c1C | -0.212
56 | CC(C)n1c(-c2ccc(C(C)(C)C)cc2)n[nH]c1=S | 8.21 (active)
57 | S=C1Nc2cc(Cl)ccc2Sc2ccccc21 | 11.3 (active)
58 | COC(=O)NNC(=O)c1ccc(C)cc1 | 0.0536
59 | N#Cc1c2n(c(=S)n(-c3ccccn3)c1=O)CCCCC2 | -0.927
60 | CC(C)C(C)(C#N)NC(=O)CSc1nnc(-c2ccccc2)o1 (centres undefined) | -0.849
61 | CCC1(c2ccccc2)NC(=S)N(c2cccc(C)c2C)N1 (centres undefined) | 1.26
62 | Cc1nn(C)c(C)c1/C=C1/SC(=S)NC1=O | 0.492
63 | CC(=O)C1=C(C)NC(SCc2cccc3ccccc23)=C(C#N)C1c1ccco1 (centres undefined) | 0.063
64 | O=C(NC(C(=O)N/N=C/c1c2ccccc2cc2ccccc12)c1n[nH]c(=O)c2ccccc12)c1ccccc1 (centres undefined) | -0.183
65 | CCOC(=O)N1CCN(C(=O)CN(c2cc(Cl)ccc2OC)S(=O)(=O)c2ccccc2)CC1 | -0.359
66 | CCOc1ccc(-c2nnc(NC(=O)CCCOc3cccc(C)c3)o2)cc1 | 3.62 (active)
67 | CCCCC(=O)Nc1ccc(C(=O)Nc2nnc(COC)s2)cc1 | -0.311
68 | CCn1cc(S(=O)(=O)CC(=O)Nc2ccc(C)cc2)c2ccccc21 | -0.393
69 | CCc1ccc(NC(=O)COn2nnc3ccc(S(=O)(=O)N(C)C)cc32)cc1 | -0.27
